Data reported in PubChem BioAssay (EPA / NIEHS).
“And” between values parts separate entries of the source, which are not always exact repeats. Equal values may be shown once. More than one record can exist for a structure, and the calls need not agree. The source made the active and inactive calls. Rule for the calls: active = hit-call score of the fitted dose curve at least 0.9, where 1 is the maximum; inactive = score below 0.9.

Experiment: APR_HepG2_MitoticArrest_72hr: Apredica 72-hour HepG2 Assay for Mitotic Arrest (AID 2282918)
Details: high-content imaging, actives raise or lower the signal
In short: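 HepG2 cells were exposed for 72 hr to compound at 0.39–200 uM (10 concentrations, duplicate) in 0.5% v/v DMSO, fixed in 3.7% formaldehyde, immunostained for phospho-histone H3 with Hoechst 33342 and imaged by high-content fluorescence; bidirectional fits versus DMSO.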

Row | Structure (SMILES) | outcome | AC50
1 | OCCOc1ccccc1 | inactive | –
2 | CC1(c2ccc(Oc3ccccc3)cc2)OC(=O)N(Nc2ccccc2)C1=O (stereo unspecified) | inactive | –
3 | CC(C)(C)C(O)C(Oc1ccc(Cl)cc1)n1cncn1 (stereo unspecified) | inactive | –
4 | O=S1OCC2C(CO1)C1(Cl)C(Cl)=C(Cl)C2(Cl)C1(Cl)Cl (stereo unspecified) | inactive | –
5 | CC(C)OC(=O)Nc1cccc(Cl)c1 | inactive | –
6 | COP(=S)(OC)Oc1ccc([N+](=O)[O-])cc1 | inactive | –
7 | O=C(O)C(F)(F)C(F)(F)C(F)(F)C(F)(F)C(F)(F)C(F)(F)C(F)(F)F | inactive | –
8 | Cc1[nH]c(=O)n(C(C)(C)C)c(=O)c1Cl | inactive | –
9 | O=[N+]([O-])c1c(Cl)c(Cl)c(Cl)c(Cl)c1Cl | inactive | –
10 | CCCN(CCOc1c(Cl)cc(Cl)cc1Cl)C(=O)n1ccnc1 | inactive | –
11 | O=S(=O)(O)C(F)(F)C(F)(F)C(F)(F)C(F)(F)C(F)(F)C(F)(F)C(F)(F)C(F)(F)F | inactive | –
12 | Oc1cc(Cl)ccc1Oc1ccc(Cl)cc1Cl | inactive | 27.9 µM (active)
13 | CCC(C)(NC(=O)c1cc(Cl)c(C)c(Cl)c1)C(=O)CCl (stereo unspecified) | inactive | –
14 | CNC(=O)Oc1ccccc1OC(C)C | inactive | –
15 | CNC(=O)CSP(=S)(OC)OC | inactive | –
16 | O=C1c2ccccc2C(=O)N1SC(Cl)(Cl)Cl | inactive | –
17 | ClC1C(Cl)C(Cl)C(Cl)C(Cl)C1Cl (stereo unspecified) | inactive | –
18 | [2H]C1([2H])[n+]2ccccc2-c2cccc[n+]2C1([2H])[2H] | – | 94.5 µM (active)
19 | COC(=O)c1ccccc1CS(=O)(=O)NC(=O)Nc1nc(OC)cc(OC)n1 | inactive | –
20 | CC[C@H](C)[C@H]1O[C@]2(C=C[C@@H]1C)C[C@@H]1C[C@@H](C/C=C(\C)[C@@H](O[C@H]3C[C@H](OC)[C@@H](O[C@H]4C[C@H](OC)[C@@H](O)[C@H](C)O4)[C@H](C)O3)[C@@H](C)/C=C/C=C3\CO[C@@H]4[C@H](O)C(C)=C[C@@H](C(=O)O1)[C@]34O)O2 (tested in a mixture with another compound) | inactive | –
21 | CNC(=O)Oc1cccc(N=CN(C)C)c1 | inactive | –
22 | Clc1ccccc1-c1nnc(-c2ccccc2Cl)nn1 | inactive | –
23 | Cc1cc(C)nc(NC(=O)NS(=O)(=O)c2ccccc2C(=O)OC2COC2)n1 | inactive | –
24 | O=C(O)COc1ccc(Cl)cc1Cl | inactive | –
25 | COC(=O)c1ccccc1S(=O)(=O)NC(=O)N(C)c1nc(C)nc(OC)n1 | inactive | –
26 | Oc1ccc(Cl)cc1Cc1ccccc1 | inactive | –

Experiment: APR_HepG2_MicrotubuleCSK_72hr: Apredica 72-hour HepG2 Assay for Microtubule CSK Stabilty (AID 2282919)
Details: HepG2 microtubule cytoskeleton, high-content imaging, actives raise or lower the signal
In short: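 HepG2, 72 hr cmpd exposure, 0.39–200 uM (10 pts, duplicate), 0.5% DMSO. 3.7% formaldehyde fix, 0.5% Triton perm, anti-alpha-tubulin/Cy5 plus Hoechst. HCS fluorescence intensity; bidirectional fit vs DMSO baseline; taxol as positive control.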

Row | Structure (SMILES) | outcome | AC50
27 | OCCOc1ccccc1 | inactive | –
28 | CC1(c2ccc(Oc3ccccc3)cc2)OC(=O)N(Nc2ccccc2)C1=O (stereo unspecified) | inactive | –
29 | CC(C)(C)C(O)C(Oc1ccc(Cl)cc1)n1cncn1 (stereo unspecified) | inactive | –
30 | O=S1OCC2C(CO1)C1(Cl)C(Cl)=C(Cl)C2(Cl)C1(Cl)Cl (stereo unspecified) | – | 117 µM (active)
31 | CC(C)OC(=O)Nc1cccc(Cl)c1 | inactive | –
32 | COP(=S)(OC)Oc1ccc([N+](=O)[O-])cc1 | inactive | –
33 | O=C(O)C(F)(F)C(F)(F)C(F)(F)C(F)(F)C(F)(F)C(F)(F)C(F)(F)F | inactive | –
34 | Cc1[nH]c(=O)n(C(C)(C)C)c(=O)c1Cl | inactive | –
35 | O=[N+]([O-])c1c(Cl)c(Cl)c(Cl)c(Cl)c1Cl | inactive | –
36 | CCCN(CCOc1c(Cl)cc(Cl)cc1Cl)C(=O)n1ccnc1 | – | 165 µM (active)
37 | O=S(=O)(O)C(F)(F)C(F)(F)C(F)(F)C(F)(F)C(F)(F)C(F)(F)C(F)(F)C(F)(F)F | inactive | 111 µM (active)
38 | Oc1cc(Cl)ccc1Oc1ccc(Cl)cc1Cl | inactive | 98.6 µM (active) and 71.5 µM (active)
39 | CCC(C)(NC(=O)c1cc(Cl)c(C)c(Cl)c1)C(=O)CCl (stereo unspecified) | inactive | –
40 | CNC(=O)Oc1ccccc1OC(C)C | inactive | –
41 | CNC(=O)CSP(=S)(OC)OC | inactive | –
42 | O=C1c2ccccc2C(=O)N1SC(Cl)(Cl)Cl | inactive | –
43 | ClC1C(Cl)C(Cl)C(Cl)C(Cl)C1Cl (stereo unspecified) | inactive | –
44 | [2H]C1([2H])[n+]2ccccc2-c2cccc[n+]2C1([2H])[2H] | – | 143 µM (active)
45 | COC(=O)c1ccccc1CS(=O)(=O)NC(=O)Nc1nc(OC)cc(OC)n1 | inactive | –
46 | CC[C@H](C)[C@H]1O[C@]2(C=C[C@@H]1C)C[C@@H]1C[C@@H](C/C=C(\C)[C@@H](O[C@H]3C[C@H](OC)[C@@H](O[C@H]4C[C@H](OC)[C@@H](O)[C@H](C)O4)[C@H](C)O3)[C@@H](C)/C=C/C=C3\CO[C@@H]4[C@H](O)C(C)=C[C@@H](C(=O)O1)[C@]34O)O2 (tested in a mixture with another compound) | inactive | –
47 | CNC(=O)Oc1cccc(N=CN(C)C)c1 | inactive | –
48 | Clc1ccccc1-c1nnc(-c2ccccc2Cl)nn1 | – | 12.8 µM (active)
49 | Cc1cc(C)nc(NC(=O)NS(=O)(=O)c2ccccc2C(=O)OC2COC2)n1 | inactive | –
50 | O=C(O)COc1ccc(Cl)cc1Cl | inactive | –
51 | COC(=O)c1ccccc1S(=O)(=O)NC(=O)N(C)c1nc(C)nc(OC)n1 | inactive | –
52 | Oc1ccc(Cl)cc1Cc1ccccc1 | inactive | 111 µM (active) and 62.5 µM (active)
